The values below come from PubChem BioAssay AID1476 (National Center for Advancing Translational Sciences (NCATS), 2009).

Screen size: about 200,000 compounds; about 4,500 (2.2%) were called active. Inconclusive results (about 12%) are left out. Only a selection was taken, and actives are over-represented in it overall. Unmarked numbers belong to inactive results. Calls follow the shape of the dose curve; as a rule, active = well fitted inhibition curve with a large enough effect; inconclusive = small, poorly fitted or top-dose-only effect, or effect the other way; inactive = flat fitted curve, though single readings scatter.
Potency is read from the fitted curve at half-maximal effect.

Sequence of Cruzipain (Trypanosoma cruzi) (P25779 123-467 limits assumed): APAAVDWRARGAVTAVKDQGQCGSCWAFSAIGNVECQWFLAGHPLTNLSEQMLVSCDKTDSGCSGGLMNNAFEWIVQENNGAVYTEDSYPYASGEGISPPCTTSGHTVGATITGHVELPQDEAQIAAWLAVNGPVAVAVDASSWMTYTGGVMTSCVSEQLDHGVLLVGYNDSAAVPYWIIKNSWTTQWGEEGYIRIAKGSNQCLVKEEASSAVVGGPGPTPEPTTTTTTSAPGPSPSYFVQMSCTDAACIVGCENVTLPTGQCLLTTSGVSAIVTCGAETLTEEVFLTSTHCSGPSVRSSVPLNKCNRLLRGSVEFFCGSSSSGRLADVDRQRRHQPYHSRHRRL

This test has as its target Cruzipain (Trypanosoma cruzi) (UniProt P25779). The experiment in a line: qHTS Assay for Promiscuous and Specific Inhibitors of Cruzain (without detergent). Also: nearly all actives have a fitted effect of over 40% in size.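 As to max response, negative = inhibition: plate controls were enzyme without inhibitor for no effect and buffer without enzyme for full effect.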 The conditions noted are these: purified cruzain, Z-FR-AMC fluorescence, no detergent. In short, it runs like this:
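Detergent-free condition (0.00005% Triton X-100) in acetate buffer pH 5.5 with DTT. 1.5 nM enzyme and compound were pre-mixed 15 min, then 2 uM Z-FR-AMC substrate added; reaction progress from fluorescence change between first and third reads (60 s).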
Take `CCc1ccc(CN(Cc2ccco2)C(=O)COc2ccc(Cl)c(C)c2)cc1`: the max response, negative = inhibition is -28.4%.

In the case of `COc1cc(NC(=O)Cn2c(=O)n(Cc3ccco3)c(=O)c3oc4ccccc4c32)cc(OC)c1`, the max response, negative = inhibition was -21.5%.

`O=C1CSC2(C(=O)N(Cc3ccccc3)c3ccccc32)N1c1cccc(F)c1` (centres undefined): the max response, negative = inhibition is 2.62%.

In the case of `COC(=O)c1ccc(NC(=O)CSc2n[nH]c(-c3ccccc3)n2)cc1`, the max response, negative = inhibition was -7.41%.

For `O=C(Cn1nnc(-c2ccccc2)n1)NCc1ccccc1`, the max response, negative = inhibition was 3.66%.

In the case of `Cc1ccc(-c2csc(-c3c[nH]c4ccccc34)n2)cc1`, the max response, negative = inhibition is 1.08%.

As for `Cc1ccc(C)c(NC(=O)CSC2=Nc3ccccc3N=C(c3ccc(F)cc3)C2)c1`, the max response, negative = inhibition is 1.61%.

With `CCc1ccc(-n2nnc(-c3nc(-c4ccccc4)no3)c2C)cc1`, the max response, negative = inhibition was 11.5%.

Regarding `Cc1noc(/C=C/c2ccco2)c1S(=O)(=O)N1CCC(C(=O)Nc2ccc(Cl)cn2)CC1`, the Potency was 6.31 µM (active).

With `Cc1ccc(NC(=O)CCCn2c(=O)c3cccn3c3ccccc32)cc1Cl`, the max response, negative = inhibition is 8.76%.

Take `Cc1[nH]c2ccccc2c1/C=N\NC(=O)Cn1nnc(-c2ccccc2)n1`: the Potency was 7.94 µM (active).

Turning to `Cc1ccc(S(=O)(=O)n2cnc3ccccc32)c(C)c1`, the max response, negative = inhibition is 3.08%.

With `CCC(CC)C(=O)N1CC(=O)Nc2ccc(Br)cc2C1c1ccccc1` (centres undefined), the max response, negative = inhibition is -0.646%.

As for `O=C1C2N=NN(CC(=O)N3N=C(c4cccc5ccccc45)CC3c3ccccc3)C2C(=O)N1c1ccccc1` (centres undefined), the Potency is 5.01 µM (active).

On to `N#Cc1ccc(-c2ccc(F)cc2)nc1Sc1ccccc1`, for which the max response, negative = inhibition is -27.2%.

Regarding `COc1cc(/C=N/NC(=O)Nc2ccccc2)ccc1OCCOc1ccccc1C`, the Potency was 25.1 µM (active).

As to `Cc1cccc(NC(=O)c2ccc3nc(C(C)C)oc3c2)c1C`, the max response, negative = inhibition was -5.86%.

For the compound `CCOC(=O)c1[nH]c(C)c(CCC(=O)N2CCN(c3ccccc3)CC2)c1C`, the max response, negative = inhibition is 6.86%.

As for `COc1ccc(CN2C(=O)CC(Cc3ccc(C)cc3)C2=O)cc1OC` (centres undefined), the max response, negative = inhibition was -8.47%.

As to `CCN(c1ccccc1)S(=O)(=O)c1ccc(C(=O)Nc2nccs2)cc1`, the max response, negative = inhibition was 0.885%.

On to `CCSc1nnc(NC(=O)c2cc(=O)c3cc(C)c(C)cc3o2)s1`, for which the max response, negative = inhibition is -5.87%.

In the case of `CCOC(=O)C1CCN(c2ncnc3c2c(-c2ccccc2)cn3-c2cccc(C)c2)CC1`, the max response, negative = inhibition was 9.85%.

Take `CCOC(=O)c1ccc2c(c1)N(Cc1cccc(OC)c1)C(=O)c1ccccc1S2(=O)=O`: the max response, negative = inhibition is -13.7%.

Turning to `COc1ccccc1NC(=O)c1oc2ccccc2c1NC(=O)COc1ccccc1OC`, the max response, negative = inhibition was -7.97%.

With `COc1c(Cl)cc(C(=O)N(Cc2ccccc2F)C2CCS(=O)(=O)C2)cc1Cl` (centres undefined), the max response, negative = inhibition was 6.06%.

As to `COCC(=O)Nc1nnc(COc2ccccc2)s1`, the max response, negative = inhibition is 2.8%.

For `COc1ccc(CNC(=O)c2cc3c(=O)[nH]c4ccc(C)cc4c3s2)c(OC)c1`, the max response, negative = inhibition was 8.63%.

Turning to `CCCN(CCC)C(=O)C1CCCN(c2ncnc3c2nc2n3CCCCC2)C1` (centres undefined), the max response, negative = inhibition was 9.35%.

Turning to `Cc1noc(/C=C/N(C)C)c1S(=O)(=O)N1CCCC(C(=O)NCc2ccco2)C1` (centres undefined), the max response, negative = inhibition was 14.2%.

Take `Cc1cccc(C(=O)NCCCN2CCCC2=O)c1`: the max response, negative = inhibition is -2.37%.

Turning to `CCn1c(C)nc2cc(C(=O)NNS(=O)(=O)c3ccc(C)cc3C)ccc21`, the max response, negative = inhibition was 9.43%.

For the compound `CN(C)c1ccnc(Oc2ccc(F)cc2)c1C#N`, the max response, negative = inhibition was -8.17%.

Turning to `O=C(Nc1cc(Cl)cc(Cl)c1)c1ccc2c(c1)N(Cc1cccc(Cl)c1)C(=O)c1ccccc1S2=O` (centres undefined), the max response, negative = inhibition is -5.94%.

`Cc1ccc(-n2c(SCC(=O)N/N=C/C=C/c3ccccc3[N+](=O)[O-])nc3ccccc3c2=O)cc1`: the Potency was 25.1 µM (active).

With `COc1ccc(C(=O)N2CCC(c3nc4ccccc4o3)CC2)cc1`, the max response, negative = inhibition is 14.3%.

As to `Cc1ccc(OCc2nnc(NC(=O)OCC(C)C)s2)cc1`, the Potency is 20 µM (active).

For the compound `O=C(COc1ccc2c(C(F)(F)F)cc(=O)oc2c1)Nc1ccc2c(c1)OCCO2`, the Potency was 7.94 µM (active).

For the compound `Cc1c(Cl)cccc1-c1ccc(CNCCCSc2nnnn2C)o1`, the max response, negative = inhibition was -7.09%.

For the compound `COc1ccccc1C(=O)N1CC2(C)CC1CC(C)(C)C2` (centres undefined), the max response, negative = inhibition was 16.4%.

Regarding `Cc1ccc(-n2nc3ccc(NC(=O)/C=C/c4ccco4)cc3n2)cc1C`, the Potency was 12.6 µM (active).

Take `CCSc1nnc(NC(=O)Cc2ccccc2OC)s1`: the max response, negative = inhibition is 0.739%.

`COc1ccc(/C=N/NC(=O)c2ccccc2)cc1OS(=O)(=O)c1ccccc1`: the max response, negative = inhibition was -2.21%.

On to `COCCN(CCOC)S(=O)(=O)c1ccc(C(=O)Nc2nc3c(s2)CCc2ccccc2-3)cc1`, for which the max response, negative = inhibition is -1.58%.

On to `Cc1ccc(CNC(=O)CCc2c(C)nc3nc(CNC(=O)OC(C)(C)C)nn3c2C)cc1`, for which the max response, negative = inhibition was 11.1%.

For `COc1cc2c(cc1/C=C1/NC(=O)N(c3ccccc3)C1=O)OCO2`, the max response, negative = inhibition is -27.8%.

Regarding `O=C(/C=C/c1ccco1)Nc1ccc(Oc2ccccc2)cc1`, the max response, negative = inhibition was -5.89%.

`COc1ccc(CC(=O)Nc2ccc(-c3nc4ccccc4s3)c(C)c2)cc1`: the max response, negative = inhibition is 7.02%.

Consider `Cc1ccccc1C(=O)NNC(=O)CN1C(=O)c2ccccc2C1=O`, for which the max response, negative = inhibition was -8.81%.

For `O=C1CC(NNc2ccccc2)C(=O)N1c1cccc(Cl)c1` (centres undefined), the max response, negative = inhibition is -28.1%.

Consider `Cc1ccc2c(c1)N(C(=O)CCC(=O)NCc1ccccc1F)CC(C)O2` (centres undefined), for which the max response, negative = inhibition is 2.02%.

Take `Cc1ccc(C)c(N2CCN(C(=O)CN3C(=O)COc4ccc(S(=O)(=O)N5CCCCCC5)cc43)CC2)c1`: the max response, negative = inhibition was -9.73%.

As for `Cc1ccc(O)c(NC(=O)COc2cc(C)ccc2C)c1`, the Potency was 31.6 µM (active).

For the compound `C=CCn1c(C)cc(C(=O)CN2C(=O)c3ccccc3C2=O)c1C`, the max response, negative = inhibition is 4.29%.

Consider `Cc1ccc(CN(C(=O)c2ccccc2[N+](=O)[O-])c2ccccn2)cc1`, for which the max response, negative = inhibition is -9.11%.

As to `Cc1cc(C)c(NC(=O)CSc2nc3nccnc3c(=O)n2CCc2c[nH]c3ccccc23)c(C)c1`, the max response, negative = inhibition is 9.02%.

Regarding `COc1cccc(/C=C(/CC(=O)Nc2ccc(N3CCOCC3)cc2)c2nc3ccccc3s2)c1`, the max response, negative = inhibition was -7.21%.

`CC(C)(C)C1CCC(=NNC(=O)c2cc(-c3ccccc3)n[nH]2)CC1` (centres undefined): the Potency was 12.6 µM (active).

Regarding `COc1ccc(C(F)(F)F)cc1NC(=O)c1sc2nc(-c3cccs3)ccc2c1N`, the max response, negative = inhibition was -12.3%.

With `Cc1ccc(-c2nc3cccc(C)n3c2Nc2ccc3c(c2)OCCO3)cc1`, the max response, negative = inhibition is -0.169%.

For `O=C(CN1C(=O)/C(=C\c2ccccc2F)SC1=S)Nc1nc2ccccc2s1`, the Potency was 7.94 µM (active).

With `Cc1nn(CC(=O)Nc2nc3ccccc3s2)c(C)c1[N+](=O)[O-]`, the max response, negative = inhibition is -6.47%.

Take `Cc1cccc(CC(=O)N2CCN=C2SCc2ccc([N+](=O)[O-])cc2)c1`: the max response, negative = inhibition is -7.03%.

In the case of `COc1ccc(Cc2nnc(NC(=O)Cc3cccs3)s2)cc1`, the Potency is 20 µM (active).

For `Cc1cccc(C(=O)NCC(=O)OCC(=O)N2CC3(C)CC2CC(C)(C)C3)c1` (centres undefined), the Potency is 12.6 µM (active).

In the case of `O=C(Nn1c(-c2ccccc2)nc2ccccc2c1=O)c1ccc([N+](=O)[O-])cc1`, the max response, negative = inhibition is 8.42%.

As for `Cc1ccccc1NC(=O)CCOc1ccccc1`, the max response, negative = inhibition is -3.79%.

Take `Cc1ccc(C)c(CNC(=O)c2cc3ccccn3n2)c1`: the max response, negative = inhibition is -9.01%.

For the compound `O=C(CSc1nc2ccccc2[nH]1)N/N=C/C=C\c1ccccc1[N+](=O)[O-]`, the max response, negative = inhibition was 10.4%.

Turning to `O=C(CCn1c(SCC(=O)c2ccccc2)nc2ccccc2c1=O)NCc1ccc(F)cc1`, the max response, negative = inhibition was -24.2%.

Regarding `COc1ccccc1Nc1c2c(nc3ccc(NC(=O)/C=C/c4cc(OC)c(OC)c(OC)c4)cc13)CCCC2`, the max response, negative = inhibition is -4.58%.

`Cc1ccc(OCC(=O)Nc2ccc(OCc3cc(=O)n4c(C)csc4n3)cc2)cc1C`: the max response, negative = inhibition was -9.52%.

In the case of `Cc1ccc2cccc(NC(=O)c3ccc(OC(C)C)cc3)c2n1`, the max response, negative = inhibition was -1.78%.

For `COc1ccccc1N1CCN(C(CNC(=O)C(=O)NCc2ccc(C)cc2)c2cccnc2)CC1` (centres undefined), the max response, negative = inhibition is 1.39%.

Take `O=c1[nH]c2cc(Br)ccc2n2cccc12`: the max response, negative = inhibition is 11.1%.

Regarding `O=C(c1ccc(Br)cc1)N(Cc1cccs1)c1ccc(F)cc1`, the max response, negative = inhibition was 11.6%.

On to `O=C(Nc1sc2c(c1-c1nc3ccccc3[nH]1)CCCC2)C1CC1`, for which the Potency is 25.1 µM (active).

Turning to `Cc1cc(C(=O)N/N=C/c2ccc(O)c([N+](=O)[O-])c2)c(C)n1-c1ccc(F)cc1`, the Potency was 10 µM (active).

On to `COc1ccc(-c2csc(NC(=O)CCCc3cccs3)n2)cc1`, for which the Potency was 10 µM (active).

As to `CC1=C(C(=O)OCc2ccc(C)cc2)C(c2ccccc2Cl)CC(=O)N1` (centres undefined), the max response, negative = inhibition was 4.48%.

Take `Cc1ccc(C2=NN(C(=O)CSc3nc(N)cc(N)n3)C(c3ccco3)C2)cc1` (centres undefined): the max response, negative = inhibition was 4.32%.

For `CCOCc1nnc(NC(=O)CSc2ccc(C)cc2)s1`, the max response, negative = inhibition was 1.04%.

On to `COc1cc2nc(NCC(C)c3ccccc3)n3nc(-c4ccccc4)nc3c2cc1OC` (centres undefined), for which the max response, negative = inhibition is 5.17%.

For `CC(=O)c1ccc(NC(=O)C2CCN(S(=O)(=O)c3c(C)noc3/C=C/c3ccc(C)cc3)CC2)cc1`, the max response, negative = inhibition is 9.83%.

For the compound `C/C(=N\NC(=O)Cc1ccc(F)cc1)c1ccc(F)cc1`, the max response, negative = inhibition was 11.2%.

`Cc1cc(C)cc(NS(=O)(=O)c2cc3c(cc2C)NC(=O)CO3)c1`: the max response, negative = inhibition was 6.94%.

`Cc1ccc(-c2nnc(Nc3cccc(Br)c3)c3ccccc23)cc1S(=O)(=O)NCC1CCCO1` (centres undefined): the max response, negative = inhibition was -20.7%.

`CC(C)NS(=O)(=O)c1ccc(OCC(=O)Nc2ccc3c(c2)OCCO3)cc1`: the max response, negative = inhibition is 5.06%.

In the case of `Cc1oc(-c2ccccc2F)nc1CN1CCC(C(=O)NCCc2ccc(Cl)cc2)CC1`, the max response, negative = inhibition is 1.36%.

On to `O=C(CCCN1C(=O)/C(=C\c2ccco2)SC1=S)Nc1cccc2ccccc12`, for which the max response, negative = inhibition was -12.6%.
